Where a chain is given by its changes, count along the chain named.

Holding throughout (assay): PBM; 200 nM protein, PBS
Conditions in all cases: dsDNA, one strand shown

In test [1] the target is T1, VENTX (Homo sapiens, UniProt O95231 78-163, R121Q).
T1 sequence: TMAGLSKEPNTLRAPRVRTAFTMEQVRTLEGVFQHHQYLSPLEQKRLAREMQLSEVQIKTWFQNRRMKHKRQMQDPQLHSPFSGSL

The target in test [2] is T2, VENTX (Homo sapiens, UniProt O95231 78-163).
T2 sequence: T1 sequence with Q44R

Test [3] addresses T3, VENTX (Homo sapiens, UniProt O95231 78-163, Y115F).
T3 sequence: T1 sequence with Y38F, Q44R

Test [4] concerns the target HOXA2 (Homo sapiens, UniProt O43364 129-215, R185T).
The target in test [5] is HOXA2 (Homo sapiens, UniProt O43364 129-215, R185K).
In test [6] the target is HOXA2 (Homo sapiens, UniProt O43364 129-215, Y150S).
Test [7] addresses HOXA2 (Homo sapiens, UniProt O43364 129-215).

Sequence of HOXA2 (Homo sapiens, UniProt O43364 129-215, Y150S) (O43364 129-215 Y150S): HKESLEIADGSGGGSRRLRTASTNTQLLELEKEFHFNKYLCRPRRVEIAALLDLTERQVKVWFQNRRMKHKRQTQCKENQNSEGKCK
Sequence of HOXA2 (Homo sapiens, UniProt O43364 129-215, R185K) (O43364 129-215 R185K): as the sequence (O43364 129-215 Y150S) above, with S22Y, R57K counted along it
Sequence of HOXA2 (Homo sapiens, UniProt O43364 129-215) (O43364 129-215): as the sequence (O43364 129-215 Y150S) above, with S22Y counted along it
Sequence of HOXA2 (Homo sapiens, UniProt O43364 129-215, R185T) (O43364 129-215 R185T): as the sequence (O43364 129-215 Y150S) above, with S22Y, R57T counted along it

In the case of ACCACGCC, the binding signal was 7.95 upbm affinity estimate (log intensity, higher = more binding, comparable within an allelic series) in the test with VENTX [1]; 8.09 upbm affinity estimate (log intensity, higher = more binding, comparable within an allelic series) in the test with VENTX [2]; 7.97 upbm affinity estimate (log intensity, higher = more binding, comparable within an allelic series) with VENTX [3].

For GTCCACGA, the binding signal with VENTX [1] is 8.05 upbm affinity estimate (log intensity, higher = more binding, comparable within an allelic series); with VENTX [2], 7.92 upbm affinity estimate (log intensity, higher = more binding, comparable within an allelic series); with VENTX [3], 7.98 upbm affinity estimate (log intensity, higher = more binding, comparable within an allelic series).

On to CCATTAGG, for which the binding signal in the test with VENTX [1] was 11.7 upbm affinity estimate (log intensity, higher = more binding, comparable within an allelic series); with VENTX [2] it was 12.4 upbm affinity estimate (log intensity, higher = more binding, comparable within an allelic series); with VENTX [3], 11.4 upbm affinity estimate (log intensity, higher = more binding, comparable within an allelic series).

In the case of GGTCGGGA, the binding signal with VENTX [1] is 8.05 upbm affinity estimate (log intensity, higher = more binding, comparable within an allelic series); with VENTX [2], 8.36 upbm affinity estimate (log intensity, higher = more binding, comparable within an allelic series); with VENTX [3] it was 8.02 upbm affinity estimate (log intensity, higher = more binding, comparable within an allelic series).

Turning to AACGATTA, the binding signal was 11.2 upbm affinity estimate (log intensity, higher = more binding, comparable within an allelic series) in the test with VENTX [1]; 12.3 upbm affinity estimate (log intensity, higher = more binding, comparable within an allelic series) in the test with VENTX [2]; 11.3 upbm affinity estimate (log intensity, higher = more binding, comparable within an allelic series) in the test with VENTX [3].

On to CCGGGTGC, for which the binding signal with VENTX [1] is 8.11 upbm affinity estimate (log intensity, higher = more binding, comparable within an allelic series); in the test with VENTX [2] it was 8.38 upbm affinity estimate (log intensity, higher = more binding, comparable within an allelic series); in the test with VENTX [3], 8.21 upbm affinity estimate (log intensity, higher = more binding, comparable within an allelic series).

In the case of TAATGGGA, the binding signal was 11.5 upbm affinity estimate (log intensity, higher = more binding, comparable within an allelic series) with VENTX [1]; 12.4 upbm affinity estimate (log intensity, higher = more binding, comparable within an allelic series) in the test with VENTX [2]; 11.3 upbm affinity estimate (log intensity, higher = more binding, comparable within an allelic series) with VENTX [3].

Take CCAAGGGC: the binding signal is 8.09 upbm affinity estimate (log intensity, higher = more binding, comparable within an allelic series) in the test with VENTX [1]; 8.33 upbm affinity estimate (log intensity, higher = more binding, comparable within an allelic series) with VENTX [2]; 8.21 upbm affinity estimate (log intensity, higher = more binding, comparable within an allelic series) with VENTX [3].

For the sequence CCAAATTA, the binding signal with VENTX [1] is 10.8 upbm affinity estimate (log intensity, higher = more binding, comparable within an allelic series); with VENTX [2], 11.4 upbm affinity estimate (log intensity, higher = more binding, comparable within an allelic series); in the test with VENTX [3], 10.8 upbm affinity estimate (log intensity, higher = more binding, comparable within an allelic series).

On to TACATATA, for which the binding signal with VENTX [1] is 9.51 upbm affinity estimate (log intensity, higher = more binding, comparable within an allelic series); with VENTX [2] it was 9.59 upbm affinity estimate (log intensity, higher = more binding, comparable within an allelic series); in the test with VENTX [3], 9.49 upbm affinity estimate (log intensity, higher = more binding, comparable within an allelic series).

With AATATTTG, the binding signal with VENTX [1] is 9.84 upbm affinity estimate (log intensity, higher = more binding, comparable within an allelic series); in the test with VENTX [2], 10 upbm affinity estimate (log intensity, higher = more binding, comparable within an allelic series); in the test with VENTX [3] it was 9.7 upbm affinity estimate (log intensity, higher = more binding, comparable within an allelic series).

Consider TCGATTAA, for which the binding signal in the test with VENTX [1] is 11.4 upbm affinity estimate (log intensity, higher = more binding, comparable within an allelic series); in the test with VENTX [2] it was 12.3 upbm affinity estimate (log intensity, higher = more binding, comparable within an allelic series); with VENTX [3], 11.2 upbm affinity estimate (log intensity, higher = more binding, comparable within an allelic series).

Regarding CACTGCGC, the binding signal is 8.04 upbm affinity estimate (log intensity, higher = more binding, comparable within an allelic series) with VENTX [1]; 8.14 upbm affinity estimate (log intensity, higher = more binding, comparable within an allelic series) in the test with VENTX [2]; 8.18 upbm affinity estimate (log intensity, higher = more binding, comparable within an allelic series) with VENTX [3].

As for AAATTGAT, the binding signal in the test with VENTX [1] was 10.3 upbm affinity estimate (log intensity, higher = more binding, comparable within an allelic series); in the test with VENTX [2], 10.7 upbm affinity estimate (log intensity, higher = more binding, comparable within an allelic series); with VENTX [3], 9.99 upbm affinity estimate (log intensity, higher = more binding, comparable within an allelic series).

Regarding GTTAATAA, the binding signal in the test with VENTX [1] is 10.8 upbm affinity estimate (log intensity, higher = more binding, comparable within an allelic series); with VENTX [2] it was 11.2 upbm affinity estimate (log intensity, higher = more binding, comparable within an allelic series); with VENTX [3] it was 10.6 upbm affinity estimate (log intensity, higher = more binding, comparable within an allelic series).

For the sequence ATCGATAA, the binding signal with VENTX [1] was 10.3 upbm affinity estimate (log intensity, higher = more binding, comparable within an allelic series); in the test with VENTX [2], 11 upbm affinity estimate (log intensity, higher = more binding, comparable within an allelic series); in the test with VENTX [3], 10.2 upbm affinity estimate (log intensity, higher = more binding, comparable within an allelic series).

For the sequence GCCGGCAC, the binding signal with VENTX [1] was 7.98 upbm affinity estimate (log intensity, higher = more binding, comparable within an allelic series); with VENTX [2] it was 7.91 upbm affinity estimate (log intensity, higher = more binding, comparable within an allelic series); with VENTX [3] it was 7.98 upbm affinity estimate (log intensity, higher = more binding, comparable within an allelic series).

For CCGATTAA, the binding signal in the test with VENTX [1] is 11.3 upbm affinity estimate (log intensity, higher = more binding, comparable within an allelic series); in the test with VENTX [2] it was 12.5 upbm affinity estimate (log intensity, higher = more binding, comparable within an allelic series); in the test with VENTX [3] it was 11.3 upbm affinity estimate (log intensity, higher = more binding, comparable within an allelic series).

In the case of GCGCAGCA, the binding signal with VENTX [1] was 7.82 upbm affinity estimate (log intensity, higher = more binding, comparable within an allelic series); with VENTX [2] it was 7.9 upbm affinity estimate (log intensity, higher = more binding, comparable within an allelic series); with VENTX [3] it was 7.91 upbm affinity estimate (log intensity, higher = more binding, comparable within an allelic series).

Regarding GCCAGGCA, the binding signal with VENTX [1] is 8.27 upbm affinity estimate (log intensity, higher = more binding, comparable within an allelic series); with VENTX [2], 8.55 upbm affinity estimate (log intensity, higher = more binding, comparable within an allelic series); with VENTX [3], 8.35 upbm affinity estimate (log intensity, higher = more binding, comparable within an allelic series).

Turning to GCTAAATA, the binding signal was 10.1 upbm affinity estimate (log intensity, higher = more binding, comparable within an allelic series) in the test with VENTX [1]; 10.6 upbm affinity estimate (log intensity, higher = more binding, comparable within an allelic series) in the test with VENTX [2]; 10 upbm affinity estimate (log intensity, higher = more binding, comparable within an allelic series) in the test with VENTX [3].

As to CGAGCCAC, the binding signal is 8.17 upbm affinity estimate (log intensity, higher = more binding, comparable within an allelic series) with VENTX [1]; 8.51 upbm affinity estimate (log intensity, higher = more binding, comparable within an allelic series) in the test with VENTX [2]; 8.31 upbm affinity estimate (log intensity, higher = more binding, comparable within an allelic series) with VENTX [3].

Turning to CCCCGTAC, the binding signal in the test with VENTX [1] is 8.03 upbm affinity estimate (log intensity, higher = more binding, comparable within an allelic series); with VENTX [2], 8.06 upbm affinity estimate (log intensity, higher = more binding, comparable within an allelic series); with VENTX [3], 8.02 upbm affinity estimate (log intensity, higher = more binding, comparable within an allelic series).

For AGGTCAGG, the binding signal is 8.18 upbm affinity estimate (log intensity, higher = more binding, comparable within an allelic series) in the test with VENTX [1]; 8.14 upbm affinity estimate (log intensity, higher = more binding, comparable within an allelic series) in the test with VENTX [2]; 8.06 upbm affinity estimate (log intensity, higher = more binding, comparable within an allelic series) with VENTX [3].

Regarding CGCTAGGC, the binding signal was 8.19 upbm affinity estimate (log intensity, higher = more binding, comparable within an allelic series) in the test with VENTX [1]; 8.31 upbm affinity estimate (log intensity, higher = more binding, comparable within an allelic series) with VENTX [2]; 8.19 upbm affinity estimate (log intensity, higher = more binding, comparable within an allelic series) with VENTX [3].

Regarding CTAATCGA, the binding signal was 11.6 upbm affinity estimate (log intensity, higher = more binding, comparable within an allelic series) with VENTX [1]; 12.5 upbm affinity estimate (log intensity, higher = more binding, comparable within an allelic series) with VENTX [2]; 11.1 upbm affinity estimate (log intensity, higher = more binding, comparable within an allelic series) with VENTX [3].

Consider AGCCCGGA, for which the binding signal was 8.11 upbm affinity estimate (log intensity, higher = more binding, comparable within an allelic series) in the test with VENTX [1]; 7.92 upbm affinity estimate (log intensity, higher = more binding, comparable within an allelic series) in the test with VENTX [2]; 8.12 upbm affinity estimate (log intensity, higher = more binding, comparable within an allelic series) with VENTX [3].

In the case of GGCGGCCC, the binding signal is 8.11 upbm affinity estimate (log intensity, higher = more binding, comparable within an allelic series) with VENTX [1]; 8.22 upbm affinity estimate (log intensity, higher = more binding, comparable within an allelic series) in the test with VENTX [2]; 8.03 upbm affinity estimate (log intensity, higher = more binding, comparable within an allelic series) with VENTX [3]; 7.21 upbm affinity estimate (log intensity, higher = more binding, comparable within an allelic series) with HOXA2 [4]; 9.97 upbm affinity estimate (log intensity, higher = more binding, comparable within an allelic series) with HOXA2 [5]; 10.3 upbm affinity estimate (log intensity, higher = more binding, comparable within an allelic series) with HOXA2 [6]. The binding signal with HOXA2 [7] is 7.16 upbm affinity estimate (log intensity, higher = more binding, comparable within an allelic series).
